Data as given in PubChem BioAssay (Tox21).
Values without a mark were called inactive. Records with an inconclusive call do not appear. Where a call stands in place of a potency, no number is given. The source made the active and inactive calls. Unless noted, calls come from the whole dose curve; as a rule, active = well fitted curve in the direction sought with a large enough effect in the repeat runs; inconclusive = weak or mixed curves; inactive = no such curve, though single readings can be large; an effect the other way counts as inactive or inconclusive.

Experiments:
[1] = qHTS assay to identify small molecule agonists of the estrogen receptor alpha (ER-alpha) signaling pathway in the presence of an antagonist - cell viability counter screen (AID 1259386);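 note: series mostly up to about 92 µM; cells exposed to compounds for 22 h at 37 °C before the viability read; nearly all actives have a fitted effect of over 30% in size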
Procedure, shortened: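 Viability counter screen using VM7Luc4E2 (full-length ER-alpha, four ERE-luciferase). The cells were treated with compounds alongside ICI-182,780 10.0nM for 22hr, and live-cell protease fluorescence was quantified with CellTiter-Fluor.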

[2] = molecular target: Progesterone receptor (Homo sapiens) (UniProt P06401); assay: qHTS assay to identify small molecule agonists of the progesterone receptor (PR) signaling pathway (AID 1346784; calls by dose curve; note: nearly all actives have a fitted effect of over 30% in size)
Procedure, shortened: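 PR-UAS-bla HEK 293T cells (beta-lactamase reporter under UAS) in 2% charcoal-stripped FBS, dosed with 23 nL compound after 6 hr, incubated 16hr at 37C. LiveBLAzer B/G FRET substrate added, fluorescence read after 2 hours.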

[3] = molecular target: Progesterone receptor (Homo sapiens) (UniProt P06401); assay: qHTS assay to identify small molecule antagonists of the progesterone receptor (PR) signaling pathway (AID 1346795; active = well fitted inhibition curve with a large enough effect in the signal ratio in the repeat runs, not every such curve was filed as active; the % refers to the signal ratio; note: potency is the fitted concentration of half-maximal effect)
Procedure, shortened: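 PR-UAS-bla HEK293T cells with beta-lactamase reporter under UAS control, in 2% charcoal-stripped FBS, treated with compounds plus 1 nM promegestone (R5020, final) for 16 hr at 37C. Read-out: FRET beta-lactamase substrate fluorescence after 2 hr at room temperature.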

[4] = qHTS assay to identify small molecule antagonists of the progesterone receptor (PR) signaling pathway - cell viability counter screen (AID 1346798); note: series mostly up to about 92 µM; nearly all actives have a fitted effect of over 50% in size
Procedure, shortened: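 PR-UAS-bla HEK293T cells, 3,000/well in 2% charcoal-stripped FBS medium, dosed with compounds plus R5020 agonist and incubated 16 h at 37C. Viability then measured in the same wells by CellTiter-Glo luminescence after 30 min at RT.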

[5] = qHTS assay to identify small molecule agonists of the progesterone receptor (PR) signaling pathway - cell viability counter screen (AID 1346799; calls by dose curve; note: nearly all actives have a fitted effect of over 45% in size)
Procedure, shortened: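 Counter screen in the PR-UAS-bla HEK293T wells (2% charcoal-stripped FBS, 16 h compound exposure at 37 C) after the bla read. CellTiter-Glo added, 30 min at room temperature, luminescence read as cell viability.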

[6] = qHTS assay to identify small molecule antagonists of the TGF-beta/Smad signaling pathway - cell viability counter screen (AID 1346824); note: nearly all actives have a fitted effect of over 50% in size
Procedure, shortened: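 Cytotoxicity counter-screen run in the same wells as the beta-lactamase Smad reporter read: CellTiter-Glo luminescence after 30 min at room temperature. HEK 293T SBE-bla cells had 5 hr compound exposure at 37 C with TGF-beta1 (0.25 ng/mL stock).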

[7] = qHTS assay to identify small molecule agonists of the TGF-beta/Smad signaling pathway - cell viability counter screen (AID 1346829); note: top concentration of the series differs between compounds; nearly all actives have a fitted effect of over 45% in size
Procedure, shortened: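 SBE-bla HEK 293T cells plated overnight, compound exposure 5 hr at 37 C. Viability read in the same wells by CellTiter-Glo luminescence after 30 min at room temperature, following the beta-lactamase read.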

[8] = qHTS assay to identify small molecule agonists of the TGF-beta/Smad signaling pathway (AID 1346859; active = well fitted activation curve with a large enough effect in the signal ratio in the repeat runs, not every such curve was filed as active; the % refers to the signal ratio; note: series mostly up to about 77 µM)
Procedure, shortened: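 SBE-bla HEK293T cells plated overnight, then compound exposure for 5 h at 37 C. Beta-lactamase reporter read with LiveBLAzer B/G FRET substrate after 2 h at room temperature, fluorescence at 405 nm excitation, 460/530 nm emission.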

[9] = molecular target: Thyrotropin-releasing hormone receptor (Homo sapiens) (UniProt P34981); assay: qHTS assay to identify small molecule antagonists of the thyrotropin-releasing hormone receptor (TRHR) signaling pathway (AID 1346877; active = well fitted inhibition curve with a large enough effect in the repeat runs, not every such curve was filed as active; note: series mostly up to about 51 µM)
Procedure, shortened: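 Following an 18 h incubation at 37 °C and a 2 h calcium dye load, TRHR-HEK293 cells were exposed to compound (5 min, room temperature) and challenged with TRH, 1 nM final.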

[10] = molecular target: Thyrotropin-releasing hormone receptor (Homo sapiens) (UniProt P34981); assay: qHTS assay to identify small molecule agonists of the thyrotropin-releasing hormone receptor (TRHR) signaling pathway (AID 1346891; calls by dose curve; note: series mostly up to about 58 µM)
Procedure, shortened: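 HEK293 cells expressing TRHR plated 18 h at 37 C/5% CO2, calcium dye-loaded 2 h at 37 C, then compound added (agonist mode); kinetic calcium fluorescence read 3 min at 1 s intervals; 15 concentrations in triplicate.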

[11] = Human pregnane X receptor (PXR) small molecule agonists, qHTS cell viability counter screen (AID 1346977); note: nearly all actives have a fitted effect of over 50% in size
Procedure, shortened: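 PXR-Luc HepG2 cells (2,000/well, 5% charcoal-stripped FBS) preincubated 5 hr, then exposed to compounds 24 hr at 37 C. Viability read in the same wells by CellTiter-Fluor fluorescence, reagent added at 23 hr, 1 hr incubation.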

[12] = Caspase-3/7 induction in HepG2 cells by small molecules, qHTS assay (AID 1346978); note: nearly all actives have a fitted effect of over 15% in size
Procedure, shortened: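 Caspase-3/7 induction was measured by Caspase-Glo 3/7 luminescence (30 min, room temperature) after a 17 hr compound exposure of wild-type HepG2 cells seeded at 2,000 per well and pre-incubated 5 hr.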

[13] = Caspase-3/7 induction in CHO-K1 cells by small molecules, qHTS cell viability counter screen (AID 1346979); note: nearly all actives have a fitted effect of over 35% in size
Procedure, shortened: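 Wild-type CHO-K1 cells (1,500/well) treated with compound after 5 h plating; after 16 h at 37C, viability read as CellTiter-Fluor fluorescence following 1 h reagent incubation, in the same wells as the caspase read.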

[14] = Caspase-3/7 induction in CHO-K1 cells by small molecules, qHTS assay (AID 1346980); note: nearly all actives have a fitted effect of over 15% in size
Procedure, shortened: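 Luminescent Caspase-Glo 3/7 read (30min, room temperature) quantified apoptosis induction. Cells were wild-type CHO-K1, treated with compound for 17hr at 37 C and 5% CO2.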

[15] = Caspase-3/7 induction in HepG2 cells by small molecules, qHTS cell viability counter screen (AID 1346981); note: series mostly up to about 92 µM; nearly all actives have a fitted effect of over 30% in size
Procedure, shortened: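 Viability determined by CellTiter-Fluor fluorescence in HepG2 wells also used for the luminescent Caspase-Glo 3/7 read. Compounds were present for 16 hr at 37 C, 5% CO2 before reagent addition.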

[16] = molecular target: Nuclear receptor subfamily 1 group I member 2 (Homo sapiens) (UniProt O75469); assay: Human pregnane X receptor (PXR) small molecule agonists, qHTS assay (AID 1346982); note: nearly all actives have a fitted effect of over 35% in size; note: potency is the fitted concentration of half-maximal effect
Procedure, shortened: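 Compound-induced hPXR transactivation of a CYP3A4 luciferase reporter was scored in HepG2 PXR-Luc cells over 24 hr at 37 C, 5% CO2, by luminescence.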

[17] = molecular target: Cytochrome P450 2D6 (Homo sapiens) (UniProt P10635); assay: Cytochrome P450 Family 2 Subfamily D Member 6 (CYP2D6) small molecule antagonists: luciferase reporter qHTS assay (AID 1671196); note: nearly all actives have a fitted effect of over 50% in size; note: potency is the fitted concentration of half-maximal effect
Procedure, shortened: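 Each well received CYP2D6 with its proluciferin substrate and chemical, sat 10 min, then got NADPH regeneration solution for 1 h at room temperature. Luminescence in RLU served as the activity measure.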

[18] = molecular target: Nuclear receptor subfamily 1 group I member 2 (Rattus norvegicus) (UniProt Q9R1A7); assay: Rat pregnane X receptor (rPXR) activation by small molecules, qHTS assay (AID 1346983); conditions: rPXR luciferase reporter cells, One-Glo luminescence, 24 h; max activation: hits give high values; note: nearly all actives have a fitted effect of over 20% in size
Procedure, shortened: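 Luminescent readout (One-Glo luciferase, 30 min room temperature) followed 24 hr compound treatment at 37 C of rPXR cells plated 2,000 per well and preincubated 5hr; qHTS format with compounds delivered in DMSO.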

[19] = molecular target: Nuclear receptor subfamily 1 group I member 2 (Homo sapiens) (UniProt O75469); assay: CYP3A4 induction through human pregnane X receptor (PXR) by small molecules, qHTS assay (AID 1346984); note: nearly all actives have a fitted effect of over 40% in size
Procedure, shortened: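 Readings come from a luciferase reporter: DPX-2 cells, which are HepG2 cotransfected with PXR and a CYP3A4-promoter construct, were exposed to test compounds for 24 h at 37C before One-Glo detection.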

[20] = molecular target: Nuclear receptor subfamily 1 group I member 2 (Homo sapiens) (UniProt O75469); assay: Human pregnane X receptor (PXR) activation by small molecules, qHTS assay (AID 1346985); note: nearly all actives have a fitted effect of over 40% in size
Procedure, shortened: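 DPX-2 cells (HepG2 co-transfected with a PXR response element and a CYP3A4-promoter luciferase construct) were seeded at 2,000 per well, rested 5 hr at 37C, then exposed to DMSO-dissolved compounds for 24 hr. Activation was read as luciferase luminescence.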

Nuclear receptor subfamily 1 group I member 2 (Homo sapiens), sequence (O75469 whole entry, looked up): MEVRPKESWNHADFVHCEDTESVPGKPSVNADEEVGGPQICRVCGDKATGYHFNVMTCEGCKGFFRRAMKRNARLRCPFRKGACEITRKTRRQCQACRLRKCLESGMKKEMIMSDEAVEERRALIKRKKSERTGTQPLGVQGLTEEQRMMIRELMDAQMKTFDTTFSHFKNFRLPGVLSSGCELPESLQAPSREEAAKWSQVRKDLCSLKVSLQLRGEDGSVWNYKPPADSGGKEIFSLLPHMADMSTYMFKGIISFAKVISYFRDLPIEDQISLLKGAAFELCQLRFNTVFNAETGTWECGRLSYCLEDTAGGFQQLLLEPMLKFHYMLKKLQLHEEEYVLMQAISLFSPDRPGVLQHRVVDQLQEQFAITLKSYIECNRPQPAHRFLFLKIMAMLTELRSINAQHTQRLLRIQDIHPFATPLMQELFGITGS
Thyrotropin-releasing hormone receptor (Homo sapiens), sequence (P34981 whole entry, looked up): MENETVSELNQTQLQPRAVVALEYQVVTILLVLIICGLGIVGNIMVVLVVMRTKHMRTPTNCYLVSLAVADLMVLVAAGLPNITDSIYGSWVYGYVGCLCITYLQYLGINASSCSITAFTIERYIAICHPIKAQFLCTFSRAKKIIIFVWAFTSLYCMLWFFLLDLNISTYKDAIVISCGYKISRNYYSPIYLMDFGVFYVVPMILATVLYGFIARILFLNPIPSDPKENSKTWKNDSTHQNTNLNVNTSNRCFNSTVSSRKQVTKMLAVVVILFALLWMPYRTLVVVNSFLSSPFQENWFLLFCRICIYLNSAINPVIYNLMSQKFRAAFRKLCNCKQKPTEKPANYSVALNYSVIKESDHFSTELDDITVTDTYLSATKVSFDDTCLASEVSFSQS
Progesterone receptor (Homo sapiens), sequence (P06401 whole entry, looked up): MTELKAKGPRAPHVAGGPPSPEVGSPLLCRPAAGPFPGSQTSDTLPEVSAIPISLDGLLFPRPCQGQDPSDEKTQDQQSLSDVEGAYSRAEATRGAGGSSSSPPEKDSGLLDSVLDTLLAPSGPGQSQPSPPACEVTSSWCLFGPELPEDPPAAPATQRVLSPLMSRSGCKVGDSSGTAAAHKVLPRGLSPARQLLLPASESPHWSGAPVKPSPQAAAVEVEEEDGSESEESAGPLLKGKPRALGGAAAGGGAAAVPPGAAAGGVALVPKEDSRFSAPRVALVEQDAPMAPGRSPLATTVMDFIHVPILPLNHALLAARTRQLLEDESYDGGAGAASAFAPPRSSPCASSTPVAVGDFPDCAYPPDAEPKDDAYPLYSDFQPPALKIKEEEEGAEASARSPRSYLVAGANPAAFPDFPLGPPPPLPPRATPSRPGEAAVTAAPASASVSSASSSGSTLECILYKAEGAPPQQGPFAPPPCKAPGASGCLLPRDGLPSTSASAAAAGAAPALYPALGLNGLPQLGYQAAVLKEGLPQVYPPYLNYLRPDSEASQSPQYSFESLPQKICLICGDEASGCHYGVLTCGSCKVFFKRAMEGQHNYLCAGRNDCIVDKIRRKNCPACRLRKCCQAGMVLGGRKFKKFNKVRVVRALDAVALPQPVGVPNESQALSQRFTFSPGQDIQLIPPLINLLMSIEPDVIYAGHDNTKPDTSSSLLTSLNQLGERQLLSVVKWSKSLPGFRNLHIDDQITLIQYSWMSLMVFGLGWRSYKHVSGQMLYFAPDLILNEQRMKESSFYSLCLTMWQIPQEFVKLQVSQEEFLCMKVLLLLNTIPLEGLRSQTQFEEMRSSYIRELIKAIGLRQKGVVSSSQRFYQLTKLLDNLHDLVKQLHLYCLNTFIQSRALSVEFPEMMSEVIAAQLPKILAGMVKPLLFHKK
Cytochrome P450 2D6 (Homo sapiens), sequence (P10635 whole entry, looked up): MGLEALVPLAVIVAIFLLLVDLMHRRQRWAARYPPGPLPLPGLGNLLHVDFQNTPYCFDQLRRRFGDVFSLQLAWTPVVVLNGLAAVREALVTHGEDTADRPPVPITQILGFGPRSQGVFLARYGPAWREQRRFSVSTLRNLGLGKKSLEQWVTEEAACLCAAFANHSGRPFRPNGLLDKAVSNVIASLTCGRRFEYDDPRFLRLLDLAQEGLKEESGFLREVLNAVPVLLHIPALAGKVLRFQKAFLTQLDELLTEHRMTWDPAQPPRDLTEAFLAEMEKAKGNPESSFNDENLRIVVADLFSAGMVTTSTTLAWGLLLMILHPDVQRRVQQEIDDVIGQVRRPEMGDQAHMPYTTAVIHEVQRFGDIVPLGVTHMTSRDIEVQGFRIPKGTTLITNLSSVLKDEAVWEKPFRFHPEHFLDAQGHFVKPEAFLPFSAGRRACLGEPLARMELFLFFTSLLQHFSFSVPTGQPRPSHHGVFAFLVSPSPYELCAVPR
Nuclear receptor subfamily 1 group I member 2 (Rattus norvegicus), sequence (Q9R1A7 whole entry, looked up): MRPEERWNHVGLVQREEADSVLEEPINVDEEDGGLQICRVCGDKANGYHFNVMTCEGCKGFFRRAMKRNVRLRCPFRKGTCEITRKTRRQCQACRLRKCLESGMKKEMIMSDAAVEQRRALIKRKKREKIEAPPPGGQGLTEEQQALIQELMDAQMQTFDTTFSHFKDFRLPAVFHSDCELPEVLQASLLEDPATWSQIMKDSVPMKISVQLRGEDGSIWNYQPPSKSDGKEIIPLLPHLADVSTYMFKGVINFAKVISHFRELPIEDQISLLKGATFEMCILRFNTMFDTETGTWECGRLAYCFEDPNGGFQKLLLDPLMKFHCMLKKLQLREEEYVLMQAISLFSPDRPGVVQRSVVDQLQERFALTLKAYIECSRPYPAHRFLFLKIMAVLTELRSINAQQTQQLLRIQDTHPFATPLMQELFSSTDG

| SMILES | Potency [1] | outcome [2] | Potency [3] | Potency [4] | Potency [5] | Potency [6] | Potency [7] | outcome [8] | outcome [9] | Potency [10] | Potency [11] | outcome [12] | Potency [13] | Potency [14] | Potency [15] | Potency [16] | Potency [17] | max activation [18] [%] | Potency [19] | Potency [20] |
| --- | --- | --- | --- | --- | --- | --- | --- | --- | --- | --- | --- | --- | --- | --- | --- | --- | --- | --- | --- | --- |
| CC(C)(C)c1ccc(S)cc1 | inactive | inactive | inactive | inactive | inactive | inactive | inactive | inactive | inactive | inactive | inactive | inactive | inactive | inactive | inactive | inactive | inactive | – | – | – |
| CC/C(=C\C(=N/O)C(N)=O)C(C)[N+](=O)[O-] (stereo not drawn) | inactive | inactive | inactive | inactive | inactive | inactive | inactive | inactive | inactive | inactive | – | inactive | inactive | inactive | inactive | inactive | inactive | – | – | – |
| CCN(CC)CCc1nc(-c2ccccc2)no1 | inactive | inactive | inactive | inactive | inactive | inactive | inactive | inactive | inactive | inactive | inactive | inactive | inactive | – | inactive | inactive | 7.76 µM (active) | -0.305 | inactive | inactive |
| O=c1c2ccccc2nnn1CCl | inactive | inactive | inactive | inactive | – | inactive | inactive | inactive | inactive | inactive | inactive | inactive | inactive | inactive | inactive | 61.1 µM (active) | 14.2 µM (active) | – | – | – |
| FC(F)(F)C(F)(F)C(F)(F)C(F)(F)C(F)(F)C(F)(F)CCI | inactive | inactive | inactive | inactive | inactive | inactive | inactive | – | inactive | inactive | – | inactive | inactive | inactive | inactive | inactive | – | – | – | – |
| CC(C)NCC(O)c1cc(O)cc(O)c1 (stereo not drawn) | inactive | inactive | inactive | inactive | inactive | inactive | inactive | inactive | – | – | inactive | inactive | inactive | – | inactive | inactive | inactive | -6.91 | – | inactive |
| CC(C)c1cccc(C(C)C)c1NC(=O)NS(=O)(=O)c1cc(C(C)(C)O)co1 | inactive | inactive | inactive | inactive | inactive | inactive | inactive | inactive | – | – | inactive | inactive | inactive | inactive | inactive | inactive | inactive | – | – | – |
| CCCCCCOC(=O)CCC | inactive | inactive | inactive | inactive | inactive | inactive | inactive | – | inactive | inactive | – | inactive | inactive | – | inactive | inactive | inactive | – | – | – |
| CCCCCCCCC(CO)CCCCCC (stereo not drawn) | inactive | inactive | inactive | inactive | inactive | inactive | inactive | inactive | – | – | – | inactive | inactive | – | inactive | inactive | inactive | – | – | – |
| OC(CCN1CCCCC1)(c1ccccc1)C1CCCCC1 (stereo not drawn) | inactive | inactive | inactive | inactive | inactive | inactive | inactive | – | – | – | – | inactive | inactive | inactive | inactive | – | 0.977 µM (active) | -2.68 | – | inactive |
| Cc1cc(NC(=O)C(=O)O)cc(C)c1Oc1ccc(O)c2c1CCC2 | inactive | inactive | inactive | inactive | – | inactive | inactive | inactive | inactive | inactive | inactive | inactive | inactive | inactive | inactive | inactive | – | – | – | – |
| CC(C)(C)C1CCCCC1O (stereo not drawn) | inactive | inactive | inactive | inactive | inactive | inactive | inactive | inactive | – | – | – | inactive | – | – | inactive | inactive | inactive | – | – | – |
| C=C(C)C(=O)OCCN(C)C | inactive | inactive | inactive | inactive | inactive | inactive | inactive | – | inactive | inactive | – | inactive | inactive | inactive | inactive | inactive | inactive | – | – | – |
| CCCCCCCCCCCCCCCC(=O)OC/C=C(C)/C=C/C=C(C)/C=C/C1=C(C)CCCC1(C)C | inactive | inactive | inactive | inactive | inactive | inactive | inactive | inactive | inactive | inactive | – | inactive | inactive | inactive | inactive | 24.3 µM (active) | inactive | – | – | – |
| CCCCOc1cc(C(=O)OCCN(CC)CC)ccc1N | inactive | inactive | inactive | inactive | inactive | inactive | inactive | inactive | inactive | inactive | inactive | inactive | inactive | inactive | inactive | – | – | -4.73 | – | – |
| CCCCCc1ccc(N)cc1 | inactive | inactive | inactive | inactive | – | inactive | inactive | inactive | inactive | inactive | inactive | inactive | – | inactive | inactive | – | 31.7 µM (active) | – | – | – |
| CCCCOC(=O)c1ccccc1C(=O)OCC(CC)CCCC (stereo not drawn) | inactive | inactive | 48.6 µM (active) | inactive | inactive | inactive | inactive | – | inactive | inactive | inactive | inactive | inactive | inactive | inactive | inactive | inactive | – | – | – |
